# CHX counter – counter-screen for Shiga toxin inhibitors: cycloheximide protein synthesis inhibition. hit rate 12% among 300,000. max response, %. cell reporter, cycloheximide protein synthesis inhibition counterscreen; in the data active means max response mostly above about 13%, no sharp cut-off; inactive means mostly below about 14%; further: read at 38.3 µM for the half of the compounds with a filed dose
# HCMV antiviral – human cytomegalovirus inhibition | HFF cells, HCMV-luciferase reporter, 72 h; hits give low values | AID 1259415 | hit rate 4.5% among 410,000 | activity change, negative = inhibition, % at 57.5 µM; in the data active means activity change below about -60%; inconclusive means no clear call, values can overlap the other calls; inactive means above about -39%
#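 Inhibition of viral replication was scored as loss of reporter luminescence in HFFs infected with HCMV-luciferase (MOI 1 PFU/cell) for 72 h; compounds tested at 2 doses, normalized to buffer and Salinomycin controls.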
# Pf growth 48h – P. falciparum growth inhibition at 48 hours (one generation). AID 504832. hit rate 5.9% among 310,000. P. falciparum luciferase growth in erythrocytes, 48 h. Potency, µM (doses to about 28.7 µM), hits mostly inhibitors
#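 Firefly luciferase activity from engineered P. falciparum reports growth; inhibitors lower the luminescent signal. Cultures contained 2% hematocrit erythrocytes at 0.1% final parasitemia.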
# Shiga toxin inh – blocks Shiga toxin action in Vero cells; Vero cells, Shiga toxin protein synthesis inhibition reporter; inhibition, % at 38.7 µM; hit rate 9.2% among 290,000; AID 2315; in the data active means inhibition mostly above about 28%, no sharp cut-off; inactive means mostly below about 43%
# Pf growth 96h – P. falciparum growth inhibition at 96 hours; P. falciparum luciferase reporter growth, 96 h; Potency, µM (highest dose often 28.7 µM), hits mostly inhibitors; hit rate 6.9% among 320,000; AID 504834
#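 P. falciparum expressing integrated firefly luciferase, in erythrocytes at 2% hematocrit, 0.05% parasitemia, incubated with compounds 96 h at 37 C, 5% CO2. Growth inhibition read as loss of luminescence; two-generation exposure targets delayed-death apicoplast inhibitors.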
# A number is an active result; i = inactive; ? = inconclusive; nt = no result given; [ ] = dose if it differs, or a comment. Compounds with a hit are over-represented: about 20% of the library has one in this group of screens. Unless noted, the call rests on the fitted dose curve; in most records, active means well fitted inhibition curve with a large enough effect; inconclusive means small, poorly fitted or top-dose-only effect, or another doubt; inactive means no such curve, though single readings can be large or run the other way.
SMILES,CHX counter,HCMV antiviral,Pf growth 48h,Shiga toxin inh,Pf growth 96h
O=C(Nc1ccc(N2CCN(C(=O)c3ccco3)CC2)cc1)c1ccccc1Br,i,i,?,i,i
Cc1ccc(S(=O)(=O)n2nccc2-c2c(-c3ccccc3)noc2C)cc1,i,i,5.9µM,i,?
COc1ccc(N=Cc2c(O)n(CC3CCCO3)c(=O)[nH]c2=O)cc1 (centres undefined),11,i,i,i,i
O=C(Nc1ccc(Cl)cc1)N1CCN(c2ncccn2)CC1,20,i,?,i,?
Cc1nn(C)cc1CNC(=O)Nc1ccc(Cl)c(Cl)c1,43.6,i,nt,57.6,i
Cc1ccc(NC(=O)CN(C)C(C)C(=O)Nc2ccc(S(=O)(=O)N3CCCC3)cc2)cc1 (centres undefined),nt,i,11.7µM,nt,11.7µM
COc1ccc(C(=O)NCC(c2ccco2)S(=O)(=O)c2ccc(F)cc2)cc1 (centres undefined),nt,i,nt,nt,nt
CC(O)(C#CCN1CCCCCC1)c1ccccc1 (centres undefined),i,-102.2,i,i,?
Cc1nc2c(OCCC3CCCCC3)cccn2c1N(C)C(=O)CCC1CCCC1,nt,i,nt,nt,nt
C=CCOn1c(=O)c(-c2ccc(Br)cc2)[n+]([O-])c2ccccc21,i,i,?,i,i
COc1ccc(C2CN=NC23CCCc2ccccc2C3=O)cc1 (centres undefined),i,i,3.7µM,i,2.62µM
Cn1nnc(-c2ccc(OCc3ccccc3F)cc2)n1,44,i,i,94,i
Cc1ccc(CNC(=O)c2cc3c(=O)oc4ccc(C)cc4c3s2)cc1,nt,i,nt,nt,nt
Cc1cccc(-n2ncc3c2CCCC3NC(=O)CCc2cccnc2)c1C (centres undefined),i,-63,i,i,i
CCOc1cc(-c2sc(Nc3cc(C)ccc3OC)n[n+]2-c2ccccc2)ccc1OC,nt,i,?,nt,?
COc1cccc(-c2csc3ncnc(Sc4nnnn4C)c23)c1,nt,-99,nt,nt,nt
CSc1ccc(Cl)c(C(=O)Nc2ccc(N3CCOCC3)cc2)c1,i,i,i,i,i[1.15 µM]
CC(=O)OC1COC(N2CCc3cc([N+](=O)[O-])ccc32)C(OC(C)=O)C1OC(C)=O (centres undefined),i,i,i,i,?
CC1CN(c2ccc(S(=O)(=O)N3CCCC3)cn2)CC(C)O1 (centres undefined),i,i,i,i,i
CC(=O)Nc1ccc(S(=O)(=O)Oc2ccccc2N2C(=O)C3C4CCC(C4)C3C2=O)cc1 (centres undefined),i,i,i,i,i
Cc1ccc2nc3sc(C(=O)Nc4ccc(N5CCOCC5)cc4)c(N)c3cc2c1,23.8,nt,?,i,?
CCN(c1ccc(N=Cc2c(O)n(Cc3ccc(OC)cc3)c(=O)c3ccccc23)cc1)C(C)C,i,i,?,i,1.47µM
Cc1ccc(CN2CCN(c3cccc4[nH]ccc34)CC2)cc1,i,i,i,i,i
O=c1c2ccccc2nc2n1CCS2,i,i,i,i,?
O=C(NCc1cn(-c2ccccc2)nc1-c1ccccc1)c1ccc([N+](=O)[O-])cc1,i,i,i,i,?
SMILES,CHX counter,HCMV antiviral,Pf growth 48h,Shiga toxin inh,Pf growth 96h
O=c1[nH]c(/C=C/c2ccccc2Cl)nc2ccccc12,40,i,nt,106,?
Cc1nc2ccn(Cc3cccnc3)c(=O)c2cc1C(=O)Nc1ccc(F)cc1F,nt,i,nt,nt,nt
Cc1ccc(NC(=O)c2ocnc2C)cc1Cl,52.4,i,i,69.8,?
COc1ccc(NC(=O)C2CCCN(c3nccc(C)n3)C2)cc1 (centres undefined),i,i,i,i,10.4µM
CC(C)(C)C(=O)Oc1ccc(S(=O)(=O)Nc2ccccc2C(=O)NCC(=O)O)cc1,nt,nt,i,nt,13µM
O=C(c1ccco1)n1nc(-c2ccc(Cl)cc2)nc1NCc1ccco1,i,i,i,i,i
COc1ccc(-c2c(-c3ccc(OCC(=O)NN)cc3O)n[nH]c2C)cc1OC,i,i,?,i,?
CSc1nc(Cc2ccc(Cl)cc2)nc2ccccc12,i,i,i,i,i
COc1cc(SC)ccc1C(=O)N1CCC(Cc2ccccc2)CC1,i,nt,nt,i,nt
COc1ccc(NC(=O)/C(Cl)=C(/Cl)S(=O)(=O)Cc2ccccc2)cn1,46.4,-105.0,nt,100.5,i

# Assay outcomes from PubChem BioAssay.
